From PubChem
Shiga toxin inh = blocks Shiga toxin action in Vero cells. Vero cells, Shiga toxin protein synthesis inhibition reporter. 290,000 compounds, 9.2% hits. inhibition, % at 38.7 µM; in the data active = inhibition mostly above about 28%, no sharp cut-off; inactive = mostly below about 43%; also: 0% is about no effect
CHX counter = counter-screen for Shiga toxin inhibitors: cycloheximide protein synthesis inhibition; max response, %; 300,000 compounds, 12% hits; cell reporter, cycloheximide protein synthesis inhibition counterscreen; in the data active = max response mostly above about 13%, no sharp cut-off; inactive = mostly below about 14%; also: read at 38.3 µM for the half of the compounds with a filed dose; 0% is about no effect
NS1 function inh = inhibitors of influenza NS1 protein function. Potency, µM (top dose mostly 46.1 µM), for inactives: at the highest dose activity, positive = more growth. 270,000 compounds, 0.4% hits; calls by dose curve; also: potency is read from the fitted curve at half-maximal effect; actives are rising curves; nearly all actives have a fitted effect of over 50% in size
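OD600 was taken as the measure of yeast growth restored by compound in an NS1-expressing S. cerevisiae strain. Cells had been washed out of glucose medium and diluted 1:100 into galactose -URA medium, pH 6.0.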
Pf growth 96h = P. falciparum growth inhibition at 96 hours. P. falciparum luciferase reporter growth, 96 h. Potency, µM (titrated, usually from 28.7 µM), without a hit: at the top dose activity change, negative = inhibition, most hits filed as inhibitors. 320,000 compounds, 6.9% hits. AID 504834; also: potency is read from the fitted curve at half-maximal effect; % is scaled to controls: 0 for no effect and ±100 for the full control effect
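Parasite growth measured via integrated firefly luciferase reporter in P. falciparum. Infected erythrocytes at 2% hematocrit, 0.05% parasitemia final were treated 96 hours at 37 C under 5% CO2, and luminescence was read.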
Giardia FBPA inh = Giardia lamblia aldolase inhibition | 290,000 compounds, 0.71% hits | purified Giardia FBPA | A8B2U2 | Potency, µM (top dose mostly 59.6 µM), without a hit: at the top dose activity, negative = inhibition, usual class: inhibitors | AID 2451; also: potency is read from the fitted curve at half-maximal effect; % is scaled to controls: 0 for no effect and ±100 for the full control effect; nearly all actives have a fitted effect of over 55% in size
Target sequence (A8B2U2 whole entry, looked up): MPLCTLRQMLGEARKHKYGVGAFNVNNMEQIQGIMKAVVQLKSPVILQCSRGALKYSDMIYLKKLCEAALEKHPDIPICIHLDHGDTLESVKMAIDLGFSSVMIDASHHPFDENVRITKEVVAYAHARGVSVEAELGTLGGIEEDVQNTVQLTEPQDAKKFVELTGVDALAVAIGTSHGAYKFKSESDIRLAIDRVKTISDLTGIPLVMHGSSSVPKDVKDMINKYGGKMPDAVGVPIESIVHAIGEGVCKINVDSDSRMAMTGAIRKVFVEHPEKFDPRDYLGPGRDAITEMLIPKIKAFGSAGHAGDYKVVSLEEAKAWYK
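Giardia FBPA (40 nM reagent) was preincubated 10 min at RT with compound (up to 57.5 uM final), then substrate plus GAPDH/TPI/NAD/arsenate coupling system with diaphorase/resazurin was added; resorufin fluorescence (525/598 nm) was read after 20 min.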
Pf growth 48h = P. falciparum growth inhibition at 48 hours (one generation). P. falciparum luciferase growth in erythrocytes, 48 h. AID 504832. 310,000 compounds, 5.9% hits. Potency, µM (top dose mostly 28.7 µM), for inactives: at the top dose activity change, negative = inhibition, actives largely listed as inhibitors; also: potency is read from the fitted curve at half-maximal effect; % is scaled to controls: 0 for no effect and ±100 for the full control effect
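Parasite viability was followed by luminescence of a genomically integrated firefly luciferase. Cultures held 0.1% parasitemia at 2% hematocrit (final), incubated under 5% CO2 at 37 C.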
* hit, by the source's call; i = inactive; ? = inconclusive; · = no result given; [ ] = another dose, or the depositor's remark. A selection: hits, their analogues and other compounds. The true share with any hit is near 21%. Unless noted, calls follow the shape of the dose curve; as a rule, active = well fitted curve in the direction sought with a large enough effect; inconclusive = small, poorly fitted or top-dose-only effect, or another doubt; inactive = no such curve, though single readings can be large; an effect the other way counts as inactive or inconclusive.

SMILES	Shiga toxin inh	CHX counter	NS1 function inh	Pf growth 96h	Giardia FBPA inh	Pf growth 48h
CC1(C)Cc2nc3sc(C(=O)O)c(N)c3cc2CS1	54	8	·	21%	-3%	?
C=C(C)COc1ccc(-c2ncncc2-c2ccc(Br)cc2)c(O)c1	-3	-2	-2%	2.3µM*	6%	1.9µM*
CCOC(=O)C1CCN(CC(=O)Nc2c(C(=O)OC)[nH]c3ccccc23)CC1	-2	-3	-6%	-8%	3%	·
O=C(c1ccc2nc(-c3ccco3)c(-c3ccco3)nc2c1)N1CCN(c2ccccc2)CC1	18	-2	8%	·	?	-5%
CC/C(O)=C1\C(=O)CC(c2ccccc2)CC1=NCCc1c(C)[nH]c2ccc(C)cc12 (centres undefined)	-6	-3	-5%	?	15%	?
Cc1nn(-c2ccccc2)c(C)c1NC(=O)COC(=O)c1ccccc1OC(F)F	-5	1	-8%	?	·	-4%
Cc1ccc(-c2c(C(=O)N/N=C/c3ccsc3)nnn2-c2nonc2N)cc1	-14	-2	10%	?	?	?
COc1ccc(/C=N/OCC(=O)N2CCCC2)c(OC)c1	30	17*	·	41%	0%	0%
Fc1c(F)c(F)c(CSc2nc3ccccc3[nH]2)c(F)c1F	71*	25*	-3%	32%	-2%	?
CCOC(=O)C1CCN(CC(=O)Nc2c(C(=O)OC)[nH]c3ccc(Cl)cc23)CC1	-11	-3	-18%	?	-2%	13µM*
COc1ccc(-c2c(-c3ccccc3OC)oc3ccccc23)cc1F	·	·	·	2.6µM*	·	2.9µM*
FC(F)Oc1ccc(-c2csc(=Nc3cccnc3)n2CC2CCCO2)cc1 (centres undefined)	3	2	11%	13µM*	-20%	?
O=C1c2ccccc2C(=O)N1CCc1nc(-c2ccccn2)no1	58*	28*	-17%	·	3%	99%
Cc1ccc(C(=O)NCC(=O)OCc2cccc(Br)c2)cc1	·	·	·	20%	·	7%
CCN1/C(=C\C=C2\C(=O)N(C)C(=S)N2C)Sc2ccccc21	63*	28*	·	?	-6%	17%
N#C/C(=C\c1ccccn1)c1nc2ccccc2s1	57*	35*	5%	?	-13%	26%
Cc1ccc(NC(=O)CCN2C(=O)c3ccccc3C2=O)cc1	5	12	-12%	12µM*	4%	3%
Cc1ccc(Cn2c(=N)n(CC(O)COc3ccccc3)c3ccccc32)cc1 (centres undefined)	-22	-6	6%	1.7µM*	-1%	·
CCc1ccc(-c2cc(C)no2)cc1S(=O)(=O)Nc1cccc(CN2CCCC2)c1	-2	2	7%	-32%	-7%	9.3µM*
Cc1noc(C)c1-c1ccc2ncnc(NCc3ccccc3)c2c1	·	·	·	·	-15%	·
COc1ccc(N2C(=O)/C(=C/c3cccs3)NC2=S)cc1	22*	-1	3%	12%	-9%	1%
COc1ccccc1-c1noc(-c2ccccc2C(=O)NCc2ccco2)n1	30	14*	2%	7%	0%	0%
O=C(COc1ccccc1F)Nc1nnc(C2CCCC2)s1	18	18	-14%	-17%	·	12%
O=C(CSc1ccccn1)Nc1ccc2[nH]c(=O)[nH]c2c1	·	·	·	45%	·	39%
CCS(=O)(=O)n1nc(-c2ccc(OC)cc2)nc1N	23	23*	-2%	70%	-1%	76%
CS(=O)(=O)N(CC(=O)N1CCN(C(c2ccccc2)c2ccccc2)CC1)C1CCCCC1	1	11	-1%	2.6µM*	5%	·
CC(=O)Nc1nc2c(s1)CCc1ccccc1-2	47	17	-6%	62%	-9%	67%
COc1ccccc1C(=O)NNC(=O)c1ccc(Cl)cc1	21	17*	-4%	43%	-6%	51%
CCN1CCN(C(=O)c2cnn3c(C(F)F)cc(-c4ccc(C)cc4)nc23)CC1	-15	-3	0%	7.4µM*	0%	?
